Source: PubChem BioAssay (NCI)
This is part of a sample that, as a whole, favours compounds with a hit. Of some 79,000 tested, about 15% had one in any assay. A number with no mark means an inactive call. The source made the active and inactive calls. Rule as the data show it: active = growth inhibition above about 70%; inactive = the rest.

Experiments:
[1] = NCI Yeast Anticancer Drug Screen. Data for the rad50 strain (AID 155);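 also: 0% = growth of vehicle-only cultures of the same strain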; details: S. cerevisiae rad50 strain growth inhibition; at 50.0 µM; hits give high values
Outline: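 Genetically altered yeast (DNA repair pathway); compound treatment; growth inhibition vs vehicle ctrl.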

[2] = NCI Yeast Anticancer Drug Screen. Data for the mec2-1 strain (AID 157); details: S. cerevisiae mec2-1 strain, at 50.0 µM, hits give high values
Outline: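 mec2-1 yeast strain, carrying an alteration in DNA damage repair or cell cycle control, was exposed to compounds; growth inhibition was measured relative to vehicle-treated controls.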

[3] = NCI Yeast Anticancer Drug Screen. Data for the sgs1 mgt1 strain (AID 161);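 also: 0% = growth of cultures given vehicle only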; details: S. cerevisiae sgs1 mgt1 strain, at 50.0 µM, hits give high values
Outline: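 This yeast growth screen uses a strain with defined DNA-repair lesions; compound-treated growth is compared with vehicle-treated growth.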

[4] = NCI Yeast Anticancer Drug Screen. Data for the cln2 rad14 strain (AID 165);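 also: 0% = growth equal to vehicle treated cultures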; details: S. cerevisiae cln2 rad14 strain, at 50.0 µM, hits give high values
Outline: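 Yeast carrying cln2 and rad14 alterations (cell cycle control and DNA damage repair) were exposed to compounds. Growth inhibition was measured against vehicle-treated controls.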

[5] = NCI Yeast Anticancer Drug Screen. Data for the bub3 strain (AID 167); details: S. cerevisiae bub3 mutant strain, at 50.0 µM, hits give high values
Outline: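 Yeast carrying a defined mutation is treated with each compound, and growth is compared with that of vehicle-exposed cells to give inhibition.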

[6] = NCI Yeast Anticancer Drug Screen. Data for the mlh1 rad18 strain (AID 175); details: S. cerevisiae mlh1 rad18 strain growth inhibition; at 50.0 µM; hits give high values
Outline: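 Growth inhibition of the yeast strain was measured after compound exposure and expressed relative to vehicle-treated controls. The strain carries defined defects in DNA damage repair.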

Row | Compound | growth inhibition [1] | growth inhibition [2] | growth inhibition [3] | growth inhibition [4] | growth inhibition [5] | growth inhibition [6]
1 | Cc1cc(=O)c(O)c(C)o1 | -1.4% | -2.9% | -3.4% | 2.5% | -0.05% | -1.7%
2 | O=C(O)CSc1nc2c(Cl)c(Cl)c(Cl)cc2[nH]1 | -11.7% | -14.1% | 2% | 1.6% | 13.2% | -9.9%
3 | CCCCCCC(C)C(CC)(C(=O)OCC)C(=O)OCC (stereo not given) | -16.1% | 6.55% | -0.2% | 12.1% | -14.3% | 7.65%
4 | CCOC(=O)c1c(C)c(=O)cnc2c(C#N)cnn12 | -4.55% | -6.75% | -6.8% | -33.2% | -1.4% | -8.35%
5 | C=CCSc1ncnc2c1c(Br)cn2C1OC(CO)C(O)C1O (stereo not given) | 96.3% (active) | 97.5% (active) | 97.1% (active) | 97.5% (active) | 96.9% (active) | 98.3% (active)
6 | COc1cccc2c1C(=O)C=CC2=O | 76.8% (active) | 80.7% (active) | 84.3% (active) | 87.2% (active) | 87.2% (active) | 91.8% (active)
7 | NC(=O)c1ccccc1NC(=O)Nc1ccc(Cl)cc1 | -3.6% | 20.8% | 13.8% | -15.3% | 21.5% | 27%
8 | OCCOc1ccccc1-c1ccccc1 | -28.6% | -14.3% | -15.5% | -14% | -29.5% | -7.65%
9 | N#Cc1c(N)c(C(=O)O)nn(-c2cccc(C(F)(F)F)c2)c1=O | -8.95% | 1.7% | 44% | 10.8% | -11.2% | -15.9%
10 | COC(=O)C(=NNc1ccccc1[N+](=O)[O-])C(=O)OC | 15.9% | 5% | 23.1% | 33.8% | 19.8% | -2.6%
11 | CC(=O)Oc1c(C(OC(C)=O)OC(C)=O)ccc([N+](=O)[O-])c1OC(C)=O | 34.1% | 28.9% | 36.5% | 5.5% | 9.3% | 18.9%
12 | O=c1[nH]cc(C(F)(C(F)(F)F)C(F)(F)F)c(=O)[nH]1 | -21.9% | -18.9% | -24.6% | -4.25% | -25.3% | -36.8%
13 | O=C(NC1CCCCC1)N(C1CCCCC1)C1CCCCC1 | 7.65% | 9.95% | -2.05% | 2.85% | 23.9% | 1.85%
14 | C=CCNC(=O)N(CCCC(NC(C)=O)C(=O)NCc1ccccc1)Cc1ccccc1 (stereo not given) | 2.5% | -2.85% | -8.85% | 26.4% | -5.25% | -10.2%
15 | O=C1OC(c2ccc(Cl)c3ccccc23)c2ccccc21 (stereo not given) | 58.6% | 19.2% | 34.4% | 28.6% | 12.8% | 43.3%
16 | CCOC(=O)NC(=O)c1cn(CCN2CCN(C(=O)CCCCCCCCCCNc3ncnc4nc[nH]c34)CC2)c(=O)[nH]c1=O | -18.5% | -6.75% | -12.8% | -25.6% | 0.05% | -14.2%
17 | CCOC(=O)CC(O)(c1ccccc1)c1ccccc1 | -30.9% | -47.4% | 7.35% | 5.1% | -25.2% | -31.5%
18 | O=C1OC(=O)C2C3C=CC(CC3)C12 (stereo not given) | -1.35% | 4% | -13.3% | -65% | -31.1% | -0.1%
19 | c1nc2c([nH]1)CNCC2 | -3.05% | -11.2% | -9.05% | -65.7% | -12.2% | 5%
20 | COc1ccc(/C=C2\C(=O)N(C(=O)c3ccc(NC(C)=O)cc3)N=C2C)cc1 | -27.6% | -36.2% | -39.2% | -0.3% | -20.9% | -41.2%
